Screening data as filed in PubChem.
Sfp inh = Sfp phosphopantetheinyl transferase inhibition | Biochemical Sfp PPTase activity, qHTS | Q9F4F7 | Potency, µM, without a hit: largest response in the series, negative = inhibition, usual class: inhibitors | AID 1490 | hit rate 3.5% among 310,000;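 note: the enzyme is Sfp with the accession as filed and its product quenches rhodamine fluorescence; potency is the fitted concentration of half-maximal effect; 0% = enzyme reaction without inhibitor and -100% = no enzyme wells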
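Sfp 15 nM + cpd, 15 min RT; start w/ rhodamine-CoA 5 uM, BHQ-2-YbbR 12.5 uM (final); 50 mM Hepes pH 7.6, 10 mM MgCl2, 0.01% NP-40, 0.01% BSA; read 525/598 nm at 0 and 30 min.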
CCT chaperon mod = modulators of cytosolic chaperonin (CCT/TRiC) activity; purified chaperonin ATPase assay, HTRF ADP detection, 30 min; activity change, % (no concentration beside the values), hits read low; hit rate 0.3% among 360,000; AID 651819; in the data active = activity change below about -30%
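Enzyme 40 or 20 nM (batch-dependent) in Tris pH 7.4/KCl/MgCl2/DTT; cpd 76 uM single point; ATP 10 uM; 30 min 37 °C; Transcreener ADP HTRF detection, 30 min RT; ratio 665/615.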
VDR inhibitor = blocks the human vitamin D receptor; VDR-SRC2-3 peptide fluorescence polarization, 2 h; P11473; Potency, µM, without a hit: max response, negative = inhibition, actives largely listed as inhibitors; hit rate 0.93% among 400,000; note: potency is the fitted concentration of half-maximal effect
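Measured by FP: displacement of SRC2-3 coactivator peptide from VDR by library compounds, following a two-hour ambient incubation.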
G9a block = blocks human histone lysine methyltransferase G9a; Q96KQ7; G9a H3K9 monomethylation, AlphaScreen, 2 h; Potency, µM (titrated, usually from 102 µM), without a hit: top-dose activity, negative = inhibition, hits mostly inhibitors; hit rate 8.8% among 350,000; note: potency is the fitted concentration of half-maximal effect; nearly all actives have a fitted effect of over 75% in size
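Step 1: enzyme (final 20 nM) with compound, 15 min RT. Step 2: substrate peptide 500 nM and SAM 20 uM, 2 h RT. Step 3: anti-H3K9me1 antibody and AlphaScreen beads, 10 min, then plate read.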
Mm-Cpn inhibitor = M. maripaludis TRiC chaperonin inhibition; AID 504842; hit rate 0.031% among 330,000; purified Mm-Cpn ATPase, ADP Transcreener TR-FRET; Potency, µM (highest dose often 76.9 µM), inactives show top-dose activity, negative = inhibition, most hits filed as inhibitors; note: potency is the fitted concentration of half-maximal effect; nearly all actives have a fitted effect of over 80% in size
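Eu-cryptate anti-ADP/ADP-d2 competition gives a ratio inversely related to ADP. Enzyme at 25 nM was pre-exposed to compound for 10 min, then given 10 uM ATP for 30 min, 37°C throughout.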
PLK1 PBD block = blocks phosphopeptide binding to human PLK1 polo-box domain | Plk1 PBD binding of FITC phosphopeptide, fluorescence polarization | Potency, µM, inactives show max response, negative = inhibition, hits mostly inhibitors | hit rate 2.8% among 360,000 | P53350; note: potency is the fitted concentration of half-maximal effect; series mostly up to about 57 µM; nearly all actives have a fitted effect of over 65% in size
Target sequence (P53350 whole entry, looked up, the tested form may be a part): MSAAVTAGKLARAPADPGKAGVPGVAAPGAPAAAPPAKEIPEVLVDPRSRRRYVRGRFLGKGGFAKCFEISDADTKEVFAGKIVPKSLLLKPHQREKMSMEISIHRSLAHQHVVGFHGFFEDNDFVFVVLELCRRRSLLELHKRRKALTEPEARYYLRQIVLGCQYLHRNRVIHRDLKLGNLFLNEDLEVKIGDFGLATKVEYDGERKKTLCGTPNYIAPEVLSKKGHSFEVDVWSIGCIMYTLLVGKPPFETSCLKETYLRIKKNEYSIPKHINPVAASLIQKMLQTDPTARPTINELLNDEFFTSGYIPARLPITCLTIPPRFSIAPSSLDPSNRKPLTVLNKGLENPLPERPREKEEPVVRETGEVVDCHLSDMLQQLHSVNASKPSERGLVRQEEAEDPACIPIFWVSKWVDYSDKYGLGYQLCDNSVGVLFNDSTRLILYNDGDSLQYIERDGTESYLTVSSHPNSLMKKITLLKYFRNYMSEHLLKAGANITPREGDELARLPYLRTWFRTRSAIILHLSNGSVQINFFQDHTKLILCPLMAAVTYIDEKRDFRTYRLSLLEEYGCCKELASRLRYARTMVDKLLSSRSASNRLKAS
TbPYK confirm = Trypanosoma brucei pyruvate kinase inhibition, cherry-pick confirmation; Potency, µM (highest dose often 76.9 µM), without a hit: at the highest dose activity change, negative = inhibition, usual class: inhibitors; recombinant TbPYK, Kinase-Glo ATP luminescence; AID 720569; hit rate 67% among 890; shares compounds with PLK1 PBD block; note: potency is the fitted concentration of half-maximal effect; nearly all actives have a fitted effect of over 70% in size
TbPYK ADP-Glo = inhibits T. brucei pyruvate kinase in orthogonal ADP-Glo assay | Potency, µM (doses to about 76.9 µM), without a hit: at the highest dose activity change, negative = inhibition, actives largely listed as inhibitors | shares compounds with PLK1 PBD block | recombinant TbPYK, ADP-Glo luminescence, 60 min | hit rate 62% among 890; note: potency is the fitted concentration of half-maximal effect; nearly all actives have a fitted effect of over 75% in size
The depositor's hits bear a star; ? = inconclusive; / = not tested or not shown; ! = not confirmed by another sample; [ ] = another dose, or the depositor's remark. Most compounds without a hit are left out; they make up all but 10% or so of the library. Unless noted, calls come from the whole dose curve; as a rule, active = well fitted curve in the direction sought with a large enough effect; inconclusive = small, poorly fitted or top-dose-only effect, or another doubt; inactive = no such curve, though single readings can be large; an effect the other way counts as inactive or inconclusive. Unless noted, % is set by controls: 0 for no effect and ±100 for the full control effect.

SMILES	Sfp inh	CCT chaperon mod	VDR inhibitor	G9a block	Mm-Cpn inhibitor	PLK1 PBD block	TbPYK confirm	TbPYK ADP-Glo
CCN1CCN(c2nc(C)nc3c2sc(=S)n3C)CC1	2.8µM*	-1	25µM*	6.3µM*	-12%	3µM*	5.6µM*	16µM*
CC1(C)Cc2c(C#N)c(N)sc(=S)c2CS1	16µM*	-6	?	25µM*	-1%	8.4µM*	?	?
O=C(NN=Cc1c(O)ccc2ccccc12)c1ccc2c(c1)OCO2	/	-1	-9%	/	0%	-15%	/	/
CCc1nc(NCCCn2ccnc2)c2oc3ccccc3c2n1	-5%	2	9%	?	1%	-7%	/	/
CC1(C)Cc2c(C#N)c(NCCc3ccccc3)nc(-c3ccco3)c2CO1	50µM*	-1	?	-25%	1%	?	?	13µM*
O=C1N/C(=C/c2ccc(N3CCOCC3)o2)C(=O)N1c1ccccc1	-91%	-1	45µM*	10µM*	0%	49%	?	16µM*
COc1ccc(Nc2ccc3cc(S(=O)(=O)N4CCCC4)ccc3n2)cc1Cl	/	/	5%	19%[59 µM]	/	/	/	/
Cc1ccc(NC(=O)c2ccc(Cl)c(N3C(=O)C=CC3=O)c2)cc1	2.8µM*	-2	18µM*	-40%[0.501 µM]	-3%	3.4µM*	5.6µM*	13µM*
O=C(O)CCc1ccc(-c2ccc(Cl)cc2)o1	20µM*	-2	?	4µM*	-3%	?	?	?
Cc1cc(C)c(S(=O)(=O)/N=C2/C=C(Sc3ncn[nH]3)C(=O)c3ccccc32)cc1C	1µM*	0	?	1.4µM*	-14%	0.84µM*	1.4µM*	2.5µM*
COc1ccc(OC)c(C2NC(=O)c3sc(=S)n(-c4ccccc4)c3N2)c1 (stereo not given)	?	2	89µM*	4µM*	2%	?	2µM*	2.5µM*
CCCCCC(=O)NNC(=S)NC(=O)c1cccc([N+](=O)[O-])c1	?	-1	?	7.9µM*	3%	15µM*	11µM*	14µM*
O=C(COc1ccc(Br)cc1)Nc1nnc(C2CC2)s1	/	-1	-6%	-4%[12.7 µM]	-2%	-13%	/	/
Cc1cc(N2CCCC2)ccc1/C=C1\NC(=S)N(C)C1=O	-15%	-3	?	/	-14%	48%	/	/
COc1cccc(-c2ccnc3c(-c4ccc(F)cc4)c(C)nn23)c1	/	/	-12%	6%[59 µM]	/	/	/	/
COc1ccc(OC)c(S(=O)(=O)Nc2cc3c(cc2N2CCCC2)n(C)c(=O)c(=O)n3C)c1	-5%	0	?	10µM*	-11%	21µM*	-21%	?
Cc1ccc(C2=CSC3=NCCN23)c(C)c1	-26%	0	-3%	?	0%	?	13µM*	16µM*
CC1(C)CC(=O)c2cc(C(=O)Nc3ccc(Br)cc3)c(=O)n(-c3ccc(Cl)cc3)c2C1	/	/	-1%	1%[59 µM]	/	/	/	/
O=C1NC(c2cccs2)Nc2sc3c(c21)CCCC3 (stereo not given)	45µM*	-94*	0%	?	2%	?	-18%	-20%
Oc1cccc(-c2sc3ccccc3c2-c2ccc(OCCN3CCCCC3)cc2)c1	/	-1	/	/	/	0%	/	/
COc1ccccc1NC(=O)c1ccccc1S(=O)(=O)c1ccc([N+](=O)[O-])cc1	3%	-2	-1%	?	1%	-8%	/	/
CCCCn1c(-c2csc3c2CCC(C)C3)n[nH]c1=S (stereo not given)	-28%	2	2%	24%[59 µM]	1%	-9%	/	/
O=S(=O)(Nc1cccc(Cl)c1)c1ccc(-n2cccn2)cc1	4%	-2	-2%	-4%	1%	-14%	/	/
Cc1ccc(OCC(=O)NCC(=O)OCc2cc(=O)n3nc(CC(C)C)sc3n2)cc1	/	/	12%	4%[59 µM]	/	/	/	/
CCOC(=O)c1n[nH]n(-c2cc(Cl)cc(Cl)c2)c1=O	16%	-1	0%	3%	-1%	-4%	/	/
O=C(Cn1nc(CNc2ccc(Cl)cc2)[n+]2c1CCCCC2)c1ccc(Br)cc1	?	-4	-1%	?	-1%	-16%	/	/
